Results filed as inconclusive are left out. The source made the active and inactive calls. Unless noted, the call rests on the fitted dose curve; in most records, active means well fitted curve in the direction sought with a large enough effect in the repeat runs; inconclusive means weak or mixed curves; inactive means no such curve, though single readings can be large; an effect the other way counts as inactive or inconclusive.
Assays:
[1] = qHTS assay to test for compound auto fluorescence at 535 nm (green) in HEK293 cells (AID 720680)
[2] = qHTS assay to test for compound auto fluorescence at 460 nm (blue) in HEK293 cell free culture (AID 720681)
In short: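 Test compounds were pinned into cell-free culture medium (DMEM with 10% FBS) and fluorescence was read directly at Ex/Em 405/460 nm. Signals were expressed as fluorescence equivalents of triamterene, with DMSO vehicle as control.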

[3] = qHTS assay to test for compound auto fluorescence at 535 nm (green) in HEK293 cell free culture (AID 720682)
In short: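 Each library compound, or DMSO control, is added by pintool to medium alone, comprising DMEM and 10% FBS. Emission at 535 nm following 485 nm excitation is quantified against fluorescein.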

[4] = qHTS assay to test for compound auto fluorescence at 590 nm (red) in HEK293 cell free culture (AID 720683)
In short: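 Tox21 10K library compounds were pinned into cell-free DMEM with 10% FBS and fluorescence was read at excitation 540 nm. Activity is expressed as Rose Bengal sodium equivalency.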

[5] = qHTS assay to test for compound auto fluorescence at 590 nm (red) in HepG2 cell free culture (AID 720684)
In short: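 Ex 540 / Em 590 nm read of compound in cell-free MEM (10% FBS). Rose Bengal sodium reference.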

[6] = qHTS assay to test for compound auto fluorescence at 460 nm (blue) in HepG2 cell free culture (AID 720685)
In short: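 Cell-free plates of MEM plus 10% FBS received 23 nL compound or DMSO vehicle; blue-channel (405/460 nm) intensity scored against triamterene as reference fluorophore.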

[7] = qHTS assay to test for compound auto fluorescence at 460 nm (blue) in HepG2 cells (AID 720687)
In short: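 Cells (2,000/well in MEM with 10% FBS) attached overnight at 37 C, then were exposed to compound or DMSO for 1 hr at 37 C, 5% CO2. Fluorescence read at Ex/Em 405/460 nm, expressed as triamterene-equivalent signal.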

[8] = molecular target: Glucocorticoid receptor (Homo sapiens) (UniProt P04150); experiment: qHTS assay to identify small molecule antagonists of the glucocorticoid receptor (GR) signaling pathway (AID 720692; active means well fitted inhibition curve with a large enough effect in the signal ratio in the repeat runs, not every such curve was filed as active; the % refers to the signal ratio)
In short: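 Tox21 10K library screened in concentration-response for blockade of dexamethasone (5 nM final)-induced GRE-bla reporter activity in HeLa cells; 18 h treatment, fluorescence read.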

[9] = qHTS assay for identifying genotoxic compounds that show differential cytotoxicity against isogenic chicken DT40 cell lines with known DNA damage response pathways - wild type cell line (AID 743012); further: nearly all actives have a fitted effect of over 60% in size; further: potency means the concentration at half of the fitted maximal effect
In short: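 Endpoint: CellTiter-Glo luminescence, 30 min RT. Cells: wild type DT40, 300/well. Exposure: compounds in DMSO, 40 h, 37 C/5% CO2, after ~0.5 h pre-incubation.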

[10] = qHTS assay for identifying genotoxic compounds that show differential cytotoxicity against isogenic chicken DT40 cell lines with known DNA damage response pathways - Rev3 mutant cell line (AID 743014); further: nearly all actives have a fitted effect of over 55% in size; further: potency means the concentration at half of the fitted maximal effect
[11] = qHTS assay for identifying genotoxic compounds that show differential cytotoxicity against isogenic chicken DT40 cell lines with known DNA damage response pathways - Rad54/Ku70 mutant cell line (AID 743015); further: nearly all actives have a fitted effect of over 60% in size; further: potency means the concentration at half of the fitted maximal effect
[12] = molecular target: Androgen receptor (Homo sapiens) (UniProt P10275); experiment: qHTS assay to identify small molecule agonists of the androgen receptor (AR) signaling pathway using the MDA cell line (AID 743040; further: nearly all actives have a fitted effect of over 20% in size)
In short: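 Cell-based luciferase reporter: MDA-kb2, MMTV promoter (AR + GR response elements). 16 h compound exposure at 37C; ONE-Glo, 30 min RT, luminescence.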

[13] = qHTS assay to identify small molecule antagonists of the androgen receptor (AR) signaling pathway using the MDA cell line - cell viability counter screen (AID 743041; further: nearly all actives have a fitted effect of over 45% in size)
In short: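 In this qHTS counter assay, fluorescence intensity after CellTiter-Fluor addition indicated viability of MDA-kb2 AR-luc cells given compounds and R1881 for 16 h at 37C.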

[14] = molecular target: Androgen receptor (Homo sapiens) (UniProt P10275); experiment: qHTS assay to identify small molecule antagonists of the androgen receptor (AR) signaling pathway using the MDA cell line (AID 743042; further: nearly all actives have a fitted effect of over 55% in size)
In short: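 MDA-kb2 cells (human breast carcinoma, stably carrying an MMTV-luciferase reporter responsive to AR and GR) were plated at 3,000 cells/well and preincubated 5 hr at 37C, then given compound plus R1881 agonist for 16 h. ONE-Glo luminescence was read.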

[15] = qHTS assay to test for compound auto fluorescence at 535 nm (green) in HepG2 cell free culture (AID 720686)
[16] = molecular target: Glucocorticoid receptor (Homo sapiens) (UniProt P04150); experiment: qHTS assay to identify small molecule agonists of the glucocorticoid receptor (GR) signaling pathway (AID 720691; active means well fitted activation curve with a large enough effect in the signal ratio in the repeat runs, not every such curve was filed as active; the % refers to the signal ratio)
In short: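 Measures GR pathway activation through a GRE-beta-lactamase reporter stably integrated in HeLa cells, with 18 h compound treatment at 37 C and fluorescence detection using a FRET substrate.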

[17] = qHTS assay to identify small molecule antagonists of the glucocorticoid receptor (GR) signaling pathway - cell viability counter screen (AID 720693); further: nearly all actives have a fitted effect of over 55% in size
[18] = qHTS assay to identify small molecule antagonists of the androgen receptor (AR) signaling pathway - cell viability counter screen (AID 743033; further: nearly all actives have a fitted effect of over 45% in size)
[19] = molecular target: Androgen receptor (Homo sapiens) (UniProt P10275); experiment: qHTS assay to identify small molecule antagonists of the androgen receptor (AR) signaling pathway (AID 743035; active means well fitted inhibition curve with a large enough effect in the signal ratio in the repeat runs, not every such curve was filed as active; the % refers to the signal ratio)
In short: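 R1881 agonist challenge of a HEK293 UAS-beta-lactamase AR reporter line in the presence of compound (16 h, 37C); signal taken as FRET fluorescence after 2 h with LiveBLAzer B/G substrate at room temperature.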

[20] = molecular target: Androgen receptor (Homo sapiens) (UniProt P10275); experiment: qHTS assay to identify small molecule agonists of the androgen receptor (AR) signaling pathway (AID 743036; active means well fitted activation curve with a large enough effect in the signal ratio in the repeat runs, with a control signal flat, not every such curve was filed as active; the % refers to the signal ratio)
In short: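 Following a 4 h settling period, AR-UAS-bla HEK293 cells were dosed with compounds for 16 h at 37C. A 2 h room-temperature incubation with LiveBLAzer B/G FRET substrate preceded the fluorescence measurement.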
On the % scale 0 is the no-effect control and ±100 the full control effect.

Sequence of Androgen receptor (Homo sapiens) (P10275 whole entry, looked up): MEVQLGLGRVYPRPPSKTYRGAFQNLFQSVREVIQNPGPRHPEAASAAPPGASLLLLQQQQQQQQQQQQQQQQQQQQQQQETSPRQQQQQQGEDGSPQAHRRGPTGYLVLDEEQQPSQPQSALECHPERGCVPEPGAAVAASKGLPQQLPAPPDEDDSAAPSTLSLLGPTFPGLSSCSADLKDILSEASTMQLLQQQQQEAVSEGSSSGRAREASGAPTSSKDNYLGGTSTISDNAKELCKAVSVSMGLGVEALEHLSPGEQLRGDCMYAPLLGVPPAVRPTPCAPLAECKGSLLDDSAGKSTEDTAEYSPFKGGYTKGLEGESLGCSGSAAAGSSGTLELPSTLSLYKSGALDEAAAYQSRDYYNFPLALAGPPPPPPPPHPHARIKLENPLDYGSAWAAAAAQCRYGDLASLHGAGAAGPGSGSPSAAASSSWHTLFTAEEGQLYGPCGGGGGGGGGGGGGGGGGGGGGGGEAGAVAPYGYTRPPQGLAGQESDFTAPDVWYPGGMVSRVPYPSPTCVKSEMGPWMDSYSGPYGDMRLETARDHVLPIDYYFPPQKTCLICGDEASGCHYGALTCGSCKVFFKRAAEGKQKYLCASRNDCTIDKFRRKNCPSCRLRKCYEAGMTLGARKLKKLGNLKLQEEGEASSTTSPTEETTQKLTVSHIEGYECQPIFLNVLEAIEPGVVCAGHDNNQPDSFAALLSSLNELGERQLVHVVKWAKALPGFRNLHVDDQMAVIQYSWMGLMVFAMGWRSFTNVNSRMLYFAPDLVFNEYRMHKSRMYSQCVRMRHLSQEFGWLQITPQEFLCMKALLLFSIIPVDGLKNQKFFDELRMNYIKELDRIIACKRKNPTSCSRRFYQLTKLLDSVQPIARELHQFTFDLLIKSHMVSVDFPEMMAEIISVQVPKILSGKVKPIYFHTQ
Sequence of Glucocorticoid receptor (Homo sapiens) (P04150 whole entry, looked up): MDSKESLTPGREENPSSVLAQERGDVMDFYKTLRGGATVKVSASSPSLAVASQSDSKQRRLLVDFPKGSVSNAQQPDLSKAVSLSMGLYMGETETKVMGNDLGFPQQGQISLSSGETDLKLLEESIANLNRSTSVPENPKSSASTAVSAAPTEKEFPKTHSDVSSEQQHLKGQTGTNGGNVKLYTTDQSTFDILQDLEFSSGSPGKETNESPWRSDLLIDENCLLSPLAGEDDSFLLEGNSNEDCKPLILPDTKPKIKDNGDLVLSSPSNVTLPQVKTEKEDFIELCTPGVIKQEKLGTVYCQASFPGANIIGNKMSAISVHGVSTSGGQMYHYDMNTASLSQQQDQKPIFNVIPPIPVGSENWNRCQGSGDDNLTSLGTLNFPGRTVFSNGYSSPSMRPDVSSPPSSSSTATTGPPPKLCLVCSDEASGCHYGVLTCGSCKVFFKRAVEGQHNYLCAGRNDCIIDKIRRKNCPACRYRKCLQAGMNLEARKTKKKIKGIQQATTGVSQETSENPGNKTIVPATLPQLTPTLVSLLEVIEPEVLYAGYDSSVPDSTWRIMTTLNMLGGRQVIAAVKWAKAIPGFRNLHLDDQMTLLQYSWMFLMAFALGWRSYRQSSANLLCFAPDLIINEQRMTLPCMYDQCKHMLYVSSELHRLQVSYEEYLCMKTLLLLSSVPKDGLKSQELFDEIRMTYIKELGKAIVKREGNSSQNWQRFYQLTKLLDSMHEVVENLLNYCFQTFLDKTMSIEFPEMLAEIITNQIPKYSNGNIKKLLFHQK

CN1CCN(C2=Nc3ccccc3Sc3ccc(Cl)cc32)CC1
active: Potency [9] 8.41 µM | Potency [10] 6.68 µM | Potency [11] 10.6 µM
inactive: outcome [1] | Potency [2] | outcome [3] | outcome [4] | outcome [5] | Potency [6] | Potency [7] | Potency [8] | Potency [12] | Potency [13] | Potency [14]

CCN(CC)CCNC(C(=O)OCCC(C)C)c1ccccc1 (stereo not given)
inactive: outcome [1] | Potency [2] | outcome [3] | outcome [4] | outcome [5] | outcome [15] | Potency [7] | Potency [16] | Potency [8] | Potency [17] | Potency [18] | Potency [13]
active: Potency [9] 26.6 µM

CC(=O)O[C@@H]1C(=O)O[C@@H]2[C@H]1OC(=O)[C@@H]2OC(C)=O
active: Potency [9] 26.6 µM | Potency [11] 26.6 µM
inactive: outcome [1] | Potency [2] | outcome [3] | outcome [4] | outcome [5] | Potency [6] | Potency [16] | Potency [17] | Potency [18] | Potency [13]

Cn1c(=O)c2c(ncn2CC(O)CO)n(C)c1=O (stereo not given)
inactive: fluorescence, % of fluorescein [1] -0.0383% [at 18.6 µM] | fluorescence, % of fluorescent control [2] -0.0654% [at 18.6 µM] | activity change [3] -0.0177% [at 18.6 µM] | fluorescence, % of fluorescent control [4] 0.293% [at 18.6 µM] | fluorescence, % of Rose Bengal [5] -0.139% [at 18.6 µM] | fluorescence, % of fluorescent control [6] -0.106% [at 18.6 µM] | fluorescence, % of fluorescein control [15] -0.0139% [at 18.6 µM] | Potency [16] | Potency [17] | Potency [9] | Potency [10] | Potency [11] | Potency [18] | Potency [13]

ClC(Cl)(Cl)c1ccc(C(Cl)(Cl)Cl)cc1
inactive: outcome [1] | Potency [2] | outcome [3] | outcome [4] | outcome [5] | Potency [6] | Potency [7] | Potency [16] | Potency [8] | Potency [17] | Potency [9] | Potency [10] | Potency [11] | Potency [18] | Potency [13]

C1CCC2OC2C1 (stereo not given)
inactive: outcome [1] | Potency [2] | outcome [3] | outcome [4] | outcome [5] | outcome [15] | Potency [7] | Potency [16] | Potency [8] | Potency [17] | Potency [9] | Potency [11] | Potency [18] | Potency [19] | outcome [20] | Potency [12] | Potency [13] | Potency [14]

C=CC(=O)OCCOC(=O)CCC(=O)O
inactive: outcome [1] | Potency [2] | outcome [3] | outcome [4] | outcome [5] | Potency [6] | Potency [17] | Potency [10] | Potency [11] | Potency [18] | Potency [13]

CC(=O)Nc1ccc(/C=N/NC(N)=S)cc1
inactive: outcome [1] | Potency [2] | outcome [3] | outcome [4] | Potency [6] | outcome [15] | Potency [7] | Potency [17] | Potency [9] | Potency [10] | Potency [11] | Potency [18] | Potency [13]

CC(C)NCC(O)c1cc(O)cc(O)c1 (stereo not given)
inactive: outcome [1] | Potency [2] | outcome [3] | outcome [4] | Potency [6] | outcome [15] | Potency [7] | Potency [17] | Potency [9] | Potency [10] | Potency [11] | Potency [18] | Potency [13]

CC1=CCC(C(C)C)C=C1 (stereo not given)
inactive: outcome [1] | Potency [2] | outcome [3] | outcome [4] | outcome [5] | outcome [15] | Potency [7] | Potency [17] | Potency [9] | Potency [18] | Potency [13]

Cc1ncsc1CCO
inactive: outcome [1] | Potency [2] | outcome [3] | outcome [4] | Potency [6] | outcome [15] | Potency [9] | Potency [10] | Potency [11] | Potency [18] | Potency [13]

NCc1ccccc1
inactive: outcome [1] | Potency [2] | outcome [3] | outcome [4] | Potency [6] | outcome [15] | Potency [7] | Potency [16] | Potency [8] | Potency [17] | Potency [9] | Potency [10] | Potency [11] | Potency [18] | Potency [13]
